Source: PubChem BioAssay (NCI)
Compounds without any hit were thinned out: in the full panel of roughly 79,000, 15% have a hit. Activity calls are given as the source filed them. Cut-off read from the data, not from the text of the source: active = growth inhibition above about 70%; inactive = the rest.

Assays:
[1] = NCI Yeast Anticancer Drug Screen. Data for the wt1 strain (AID 149);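 note: 0% = growth of vehicle-treated wt1 cultures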; conditions: S. cerevisiae wt1 strain (SPY 50644) growth inhibition, active compounds read high
Summary of the method: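 Readout: yeast growth inhibition, normalised to vehicle controls, in the wt1 strain exposed to test compounds.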

[2] = NCI Yeast Anticancer Drug Screen. Data for the rad50EPP+ strain (AID 151);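 note: 0% = growth of vehicle-treated control cultures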; conditions: S. cerevisiae rad50 mutant strain, active compounds read high
Summary of the method: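 Vehicle-normalised growth inhibition; rad50EPP+ yeast strain, altered in DNA damage repair, compound-treated.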

[3] = NCI Yeast Anticancer Drug Screen. Data for the rad50 strain (AID 155);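 note: 0% = growth of vehicle-only cultures of the same strain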; conditions: S. cerevisiae rad50 strain growth inhibition, active compounds read high
Summary of the method: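 Compounds were tested on a yeast strain with an engineered DNA damage repair alteration; the reported value is growth inhibition normalised to vehicle treatment.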

[4] = NCI Yeast Anticancer Drug Screen. Data for the mec2-1 strain (AID 157); conditions: S. cerevisiae mec2-1 strain, active compounds read high
Summary of the method: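 Mutant yeast (mec2-1) grown with compound; growth inhibition relative to vehicle control reported.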

[5] = NCI Yeast Anticancer Drug Screen. Data for the rad14 strain (AID 159);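 note: 0% = growth of vehicle-treated control cultures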; conditions: S. cerevisiae rad14 strain growth inhibition, active compounds read high
Summary of the method: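 Compound-treated yeast with a defined DNA-repair lesion; growth inhibition normalised to vehicle-treated cultures.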

[6] = NCI Yeast Anticancer Drug Screen. Data for the sgs1 mgt1 strain (AID 161);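 note: 0% = growth of cultures given vehicle only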; conditions: S. cerevisiae sgs1 mgt1 strain, active compounds read high
Summary of the method: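 Compounds are added to genetically altered yeast, and growth is compared with cultures given vehicle alone to give percent inhibition.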

[7] = NCI Yeast Anticancer Drug Screen. Data for the CLN2oe strain (AID 163);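 note: 0% = growth of vehicle-only control cultures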; conditions: S. cerevisiae CLN2oe strain, active compounds read high
Summary of the method: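 Compounds are applied to yeast harbouring a defined cell-cycle control change; reduced growth compared with vehicle-treated controls gives the value.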

[8] = NCI Yeast Anticancer Drug Screen. Data for the cln2 rad14 strain (AID 165);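 note: 0% = growth equal to vehicle treated cultures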; conditions: S. cerevisiae cln2 rad14 strain, active compounds read high
Summary of the method: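 Readout is yeast growth inhibition versus vehicle-treated controls, using a strain with cln2 and rad14 alterations exposed to compound.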

[9] = NCI Yeast Anticancer Drug Screen. Data for the bub3 strain (AID 167); conditions: S. cerevisiae bub3 mutant strain, active compounds read high
Summary of the method: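 Growth of a checkpoint-deficient yeast mutant is measured after compound exposure. Values represent inhibition relative to vehicle.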

[10] = NCI Yeast Anticancer Drug Screen. Data for the wt2 strain (AID 169);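 note: 0% = growth of vehicle-treated yeast cultures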; conditions: S. cerevisiae wt2 strain growth inhibition, active compounds read high
Summary of the method: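 Against vehicle-treated controls, the growth of yeast exposed to each compound was compared, and the inhibition was recorded.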

[11] = NCI Yeast Anticancer Drug Screen. Data for the mlh1 strain (AID 171);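 note: 0% = growth of vehicle-treated control cultures of the same strain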; conditions: S. cerevisiae mlh1 strain growth inhibition, active compounds read high
Summary of the method: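 Measured: yeast growth. Reference: vehicle-treated controls. Organism: strain with a defined alteration affecting DNA damage repair or cell cycle control, treated with compound.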

[12] = NCI Yeast Anticancer Drug Screen. Data for the sgs1 strain (AID 173);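 note: 0% = growth of vehicle-only control cultures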; conditions: S. cerevisiae sgs1 mutant, active compounds read high
Summary of the method: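 Each compound was added to cultures of the altered yeast strain. Growth was recorded, and inhibition was derived by comparison with vehicle controls.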

[13] = NCI Yeast Anticancer Drug Screen. Data for the mlh1 rad18 strain (AID 175); conditions: S. cerevisiae mlh1 rad18 strain growth inhibition, active compounds read high
Summary of the method: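 Genetically defined yeast (DNA repair-deficient) exposed to compounds; growth inhibition determined relative to vehicle.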

[14] = NCI Yeast Anticancer Drug Screen. Data for the rad18 strain (AID 177); conditions: S. cerevisiae rad18 mutant growth inhibition, active compounds read high
Summary of the method: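 Vehicle-treated cultures served as the baseline for scoring compound-induced growth inhibition in DNA-repair-mutant yeast.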

[15] = NCI Yeast Anticancer Drug Screen. Data for the rad52 strain (AID 147);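 note: 0% = growth of vehicle-treated control cultures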; conditions: S. cerevisiae rad52 mutant growth inhibition, active compounds read high
Summary of the method: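 The repair-mutant yeast strain was incubated with compounds, then growth was read and inhibition derived relative to vehicle.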

[16] = NCI Yeast Anticancer Drug Screen. Data for the mgt1 strain (AID 153); conditions: S. cerevisiae mgt1 mutant growth inhibition, active compounds read high
Summary of the method: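 Vehicle-normalized growth inhibition is determined in mgt1 yeast, a strain selected for a defined alteration in DNA repair or cell cycle control.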

[17] = at 5.0 µM (retest, dose inferred, filed as 0.5)
[18] = at 50.0 µM (retest, dose inferred, filed as 5.0)

Measured: growth inhibition

CC1CC(C)CC(C)C(O)/C(C#N)=C/C=C/CC(C2CCCC2C(=O)O)OC(=O)CC(O)C(C)C1 (stereo unspecified)
active: [1]; at 1.2 µM 97% | [1]; at 3.7 µM 99% | [1]; at 11.0 µM 99% | [1]; at 33.0 µM 99% | [1]; at 100.0 µM 98% | [2]; at 33.0 µM 93% | [2]; at 100.0 µM 97% | [3]; at 1.2 µM 94% | [3]; at 3.7 µM 97% | [3]; [17] 98% | [3]; at 11.0 µM 97% | [3]; at 33.0 µM 97% | [3]; [18] 98% | [3]; at 50.0 µM 92.6% | [3]; at 100.0 µM 97% | [4]; at 1.2 µM 96% | [4]; at 3.7 µM 98% | [4]; [17] 99% | [4]; at 11.0 µM 98% | [4]; at 33.0 µM 98% | [4]; [18] 99% | [4]; at 50.0 µM 94.5% | [4]; at 100.0 µM 98% | [5]; at 1.2 µM 98% | [5]; at 3.7 µM 98% | [5]; at 11.0 µM 98% | [5]; at 33.0 µM 99% | [5]; at 100.0 µM 98% | [6]; at 50.0 µM 93.7% | [7]; at 1.2 µM 86% | [7]; at 3.7 µM 96% | [7]; at 11.0 µM 97% | [7]; at 33.0 µM 97% | [7]; at 100.0 µM 97% | [8]; at 50.0 µM 92.4% | [9]; at 1.2 µM 93% | [9]; at 3.7 µM 98% | [9]; at 11.0 µM 98% | [9]; at 33.0 µM 98% | [9]; at 50.0 µM 93.3% | [9]; at 100.0 µM 98% | [10]; at 1.2 µM 90% | [10]; at 3.7 µM 100% | [10]; at 11.0 µM 99% | [10]; at 33.0 µM 99% | [10]; at 100.0 µM 98% | [11]; at 1.2 µM 90% | [11]; at 3.7 µM 98% | [11]; at 11.0 µM 98% | [11]; at 33.0 µM 98% | [11]; at 100.0 µM 98% | [12]; at 1.2 µM 95% | [12]; at 3.7 µM 97% | [12]; at 11.0 µM 98% | [12]; at 33.0 µM 97% | [12]; at 100.0 µM 97% | [13]; [17] 98% | [13]; [18] 98% | [13]; at 50.0 µM 91.6% | [14]; at 1.2 µM 96% | [14]; at 3.7 µM 97% | [14]; at 11.0 µM 98% | [14]; at 33.0 µM 97% | [14]; at 100.0 µM 97%
inactive: [2]; at 1.2 µM -17% | [2]; at 3.7 µM 21% | [2]; at 11.0 µM 68% | [6]; [17] 15% | [6]; [18] 2% | [8]; [17] 8% | [8]; [18] -20% | [9]; [17] 10% | [9]; [18] -7%

O=[N+]([O-])c1ccc(-n2nc3ccc4c(no[n+]4[O-])c3[n+]2[O-])c([N+](=O)[O-])c1
active: [3]; [18] 98% | [4]; [18] 98% | [6]; [18] 97% | [6]; at 50.0 µM 70.5% | [8]; [18] 97% | [9]; [18] 96% | [13]; [18] 97%
inactive: [15]; at 1.2 µM 0% | [15]; at 3.7 µM 1% | [15]; at 11.0 µM 2% | [15]; at 33.0 µM 4% | [15]; at 100.0 µM 6% | [2]; at 1.2 µM 3% | [2]; at 3.7 µM 8% | [2]; at 11.0 µM 13% | [2]; at 33.0 µM 26% | [2]; at 100.0 µM 24% | [16]; at 1.2 µM -4% | [16]; at 3.7 µM -3% | [16]; at 11.0 µM 5% | [16]; at 33.0 µM -3% | [16]; at 100.0 µM -2% | [3]; at 1.2 µM -1% | [3]; at 3.7 µM 1% | [3]; [17] 20% | [3]; at 11.0 µM -5% | [3]; at 33.0 µM 6% | [3]; at 50.0 µM 30.4% | [3]; at 100.0 µM 4% | [4]; at 1.2 µM 3% | [4]; at 3.7 µM 0% | [4]; [17] 23% | [4]; at 11.0 µM 2% | [4]; at 33.0 µM 3% | [4]; at 50.0 µM 9.9% | [4]; at 100.0 µM 2% | [5]; at 1.2 µM -3% | [5]; at 3.7 µM -1% | [5]; at 11.0 µM 7% | [5]; at 33.0 µM 8% | [5]; at 100.0 µM 8% | [6]; [17] 16% | [7]; at 1.2 µM -1% | [7]; at 3.7 µM -5% | [7]; at 11.0 µM -6% | [7]; at 33.0 µM -2% | [7]; at 100.0 µM 2% | [8]; [17] 44% | [8]; at 50.0 µM 9.9% | [9]; at 1.2 µM -3% | [9]; at 3.7 µM 1% | [9]; [17] -14% | [9]; at 11.0 µM 10% | [9]; at 33.0 µM 8% | [9]; at 50.0 µM 66.7% | [9]; at 100.0 µM 9% | [10]; at 1.2 µM -8% | [10]; at 3.7 µM -3% | [10]; at 11.0 µM -2% | [10]; at 33.0 µM 2% | [10]; at 100.0 µM 3% | [11]; at 1.2 µM 0% | [11]; at 3.7 µM -4% | [11]; at 11.0 µM -3% | [11]; at 33.0 µM 1% | [11]; at 100.0 µM -5% | [12]; at 1.2 µM -1% | [12]; at 3.7 µM 1% | [12]; at 11.0 µM 3% | [12]; at 33.0 µM 4% | [12]; at 100.0 µM 6% | [13]; [17] 28% | [13]; at 50.0 µM -13.2% | [14]; at 1.2 µM -1% | [14]; at 3.7 µM 4% | [14]; at 11.0 µM 7% | [14]; at 33.0 µM 1% | [14]; at 100.0 µM 19%
